# Bioassay records as filed in PubChem.
# Rows were chosen to be rich in hits. Some 0.36% of all compounds tested hit in one or more screens of this group.
# MmCpn inh – blocks the Methanococcus maripaludis chaperonin Mm-Cpn | purified Mm-Cpn ATPase, ADP Transcreener TR-FRET | Potency, µM (series often up to 76.9 µM), inactives show at the highest dose activity, negative = inhibition, actives largely listed as inhibitors | 0.031% of 330,000 active | AID 504842; also: potency is read from the fitted curve at half-maximal effect; % is scaled to controls: 0 for no effect and ±100 for the full control effect; nearly all actives have a fitted effect of over 80% in size
#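 Inhibition of chaperonin ATP hydrolysis is measured as reduced ADP production, detected by competitive TR-FRET in which signal falls with ADP. Final enzyme 25 nM and ATP 10 uM, reacted 30 min at 37°C.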
# RGS4 inhibitor – inhibitors of human regulator of G protein signaling 4 | Transcreener GDP fluorescence polarization, RGS4-accelerated GTP hydrolysis | 0.039% of 390,000 active | P49798 | Potency, µM (titrated, usually from 114 µM), for inactives: top-dose activity change, negative = inhibition, actives largely listed as inhibitors; also: potency is read from the fitted curve at half-maximal effect; % is scaled to controls: 0 for no effect and ±100 for the full control effect; nearly all actives have a fitted effect of over 75% in size
#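 MLSMR compounds (23 nl, pin-transferred) preincubated 10 min at room temperature with a 500nM (2x) first reagent, then RGS4 at 900nM (2x) plus Transcreener GDP mix added; fluorescence polarization (620/688 nm) read before and after 90 min at 30 °C.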
# CCT chaperon mod – cytosolic chaperonin activity modulation. purified chaperonin ATPase assay, HTRF ADP detection, 30 min. activity change, % (no concentration beside the values), hits read low. 0.3% of 360,000 active. AID 651819; in the data active = activity change below about -30%; also: % is scaled to controls: 0 for no effect and ±100 for the full control effect
#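 TRiC (40 or 20 nM final, by batch activity) in 30 mM Tris pH 7.4, 100 mM KCl, 5 mM MgCl2, 1 mM DTT was treated with compound at 76 uM single dose, then 10 uM ATP, 30 min at 37 °C. ADP was read by HTRF Transcreener.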
# PTHR1 agonist – PTHR1 (human) receptor agonism; HEK293 GP2 PTHR1 cells, GloSensor cAMP luminescence, 1 h; Potency, µM (top dose mostly 115 µM), without a hit: at the top dose activation, usual class: activators; 0.075% of 410,000 active; also: potency is read from the fitted curve at half-maximal effect; nearly all actives have a fitted effect of over 55% in size
#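 HEK-293-derived GP2 cells expressing PTHR1 and a GloSensor cAMP reporter, 3,000/well, plated overnight, given luciferin plus IBMX (each 0.5 mM as added) for 1 h at 37 °C, then compound for 1 h at 37 °C. Luminescence was read after 15 min at room temperature.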
# ERG Ets-DNA blk – blocks human ERG Ets domain binding to DNA; P11308; fluorescence polarization, His-ERG Ets domain / labelled DNA; Potency, µM (top dose mostly 76.9 µM), for inactives: at the top dose FP activity, negative = inhibition, hits mostly inhibitors; 0.028% of 370,000 active; active = well fitted inhibition curve with a large enough effect in the polarisation, with a control signal flat; the % refers to the polarisation;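 also: polarization taken with two DNA probes labelled with fluorescein and Texas red; potency is read from the fitted curve at half-maximal effect; % of control where 0% means no effect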
# Target sequence (P11308 whole entry, looked up, the tested form may be a part): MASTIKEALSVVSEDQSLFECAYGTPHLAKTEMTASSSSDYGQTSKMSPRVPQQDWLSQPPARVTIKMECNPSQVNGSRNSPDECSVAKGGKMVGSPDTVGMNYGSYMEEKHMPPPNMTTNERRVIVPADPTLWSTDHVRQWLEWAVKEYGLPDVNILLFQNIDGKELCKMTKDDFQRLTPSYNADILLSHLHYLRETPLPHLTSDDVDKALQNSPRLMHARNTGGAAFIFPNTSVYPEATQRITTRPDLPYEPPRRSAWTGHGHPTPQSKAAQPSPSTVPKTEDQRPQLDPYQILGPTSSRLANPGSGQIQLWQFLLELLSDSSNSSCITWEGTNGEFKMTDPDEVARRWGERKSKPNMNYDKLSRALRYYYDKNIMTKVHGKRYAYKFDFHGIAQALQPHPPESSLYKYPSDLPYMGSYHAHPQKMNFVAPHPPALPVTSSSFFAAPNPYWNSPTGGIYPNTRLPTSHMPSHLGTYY
#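 His-tagged ERG Ets domain (1 uM in the protein solution; 300mM KCl, 50mM Tris-HCl, 1mM EDTA, 1mM DTT, pH 7.5) received compound, then a probe mix of 5 nM fluorescein-DNA and 100nM Texas-615-DNA. Fluorescence polarization was read for both dyes.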
# Active calls of the source: *; i = inactive; u = inconclusive; x = no result given; [ ] = remark or other dose. Unless noted, calls follow the shape of the dose curve; as a rule, active = well fitted curve in the direction sought with a large enough effect; inconclusive = small, poorly fitted or top-dose-only effect, or another doubt; inactive = no such curve, though single readings can be large; an effect the other way counts as inactive or inconclusive.
SMILES,MmCpn inh,RGS4 inhibitor,CCT chaperon mod,PTHR1 agonist,ERG Ets-DNA blk
Cc1ccc(CNC(=O)c2c(O)nc3ccccn3c2=O)cc1,x,-10%,x,-37%,7%
CC(=O)c1cccc(NC(=O)C(CC(C)C)NS(=O)(=O)c2ccc3c(c2)CCN3C(C)=O)c1 (configuration not stated),x,17%,x,-17%,0%
O=C(Nc1cccc(Br)c1)c1cc(S(=O)(=O)N2CCCCC2)c[nH]1,x,-9%,x,-21%,0%
COC(=O)c1c(-c2cc(OC)cc(OC)c2)sc2ccc(OC)cc12,35µM*,11%,1,-15%,-12%
CCOC(=O)c1ccc(NC(=O)CN2CCN(Cc3ccccc3)CC2)cc1,3%,26%,-86*,i,1%
CN(C(=O)CSc1nc(N)nn1-c1ccccc1)c1ccccc1,-1%,-14%,-70*,i,-3%
Cc1c(C(=O)NCc2ccc3c(c2)cc(C)n3C)cccc1[N+](=O)[O-],u,-31%,2,-19%,28µM*
Cc1cc(C)cc(NC(=O)CN2C(=O)CCc3cc(S(=O)(=O)N4CCCCC4)ccc32)c1,x,0%,x,-24%,1%
CCN(C(=O)COC(=O)c1cnccn1)c1cccc2ccccc12,-1%,-8%,1,-8%,-9%
Cc1cccc(NC(=S)NCc2ccc3c(c2)cc(C)n3C)c1C,u,-42%,0,-20%,28µM*
COc1ccc(CNc2nc3c(-c4ccc(C)cc4)nnn3c3ccccc23)cc1,x,-12%,x,i,-1%
CCCN(C(=O)CCc1nc(-c2ccc(OC)cc2)no1)c1ccccc1F,x,-3%,x,-20%,4%
CC(=O)N1CCC(N(CCN2CCOCC2)C(=S)Nc2cccc(C)c2)CC1,2%,-8%,-3,-14%,-6%
Cc1cc2cc(CNC(=O)c3ccc(S(=O)(=O)N(C)C)cc3)ccc2n1C,u,-50%,-1,i,u
N#Cc1ccc(OCC(=O)NCC2COc3ccccc3O2)cc1 (configuration not stated),-3%,16%,-41*,i,-5%
COc1cc(/C=N/NC(=S)NC2CC3CCC2C3)ccc1O (configuration not stated),2%,-21%,1,-19%,0%
CCC(C)C(NC(=O)OC(C)(C)C)C(=O)NC1COC2CC(n3cc(F)c(=O)[nH]c3=O)OC12 (configuration not stated),x,-4%,x,x,x
COc1ccc(-n2c(NC(=O)c3ccco3)c(C#N)c3nc4ccccc4nc32)cc1,-5%,15%[11.4 µM],-60*,-23%,3%
c1cn2cc(-c3ccc4c(c3)OCO4)nc2s1,2%,u,-63*,-46%,-3%
CCOc1ccccc1CNCc1c(C(=O)O)n(Cc2ccc(F)cc2)c2cc(C)ccc12,x,14%,x,-1%,2%
COc1ccc(/C=C/C(=O)O)cc1S(=O)(=O)NC1CCS(=O)(=O)C1 (configuration not stated),-6%,-28%,-97*,-22%,3%
CCCCN1C(=O)c2[nH]nc(-c3ccccc3O)c2C1c1ccc(OCc2ccccc2)cc1 (configuration not stated),x,14%,x,22µM*,9%
Cn1c(SCC(=O)C(C)(C)C)nnc1-c1ccncc1,-10%,-13%,2,i,-1%
O=C(O)c1cccnc1Sc1ccc(Cl)cc1,1%,10%,-2,50µM*,0%
CCOC(=O)c1sc(=NC(=O)c2ccc(OC(C)C)cc2)n(C)c1C,-26%,-10%,-34*,i,-3%
CN(C(=O)C(C)(C)C)[C@H]1C[C@H]2c3[nH]c4ccccc4c3CCN2C(=O)[C@H]1CO,x,x,0,-20%,x
Cc1ccc(C(=O)CSC2=C(C#N)C(c3ccco3)C3=C(CC(C)(C)CC3=O)N2)cc1 (configuration not stated),-3%,-24%,-47*,-77%,7%
COCCn1c(Br)nc2c1c(=O)n(C)c(=O)n2C,-7%,15%,-42*,-23%,2%
CCCCC(=O)N1C/C=C\C(c2ccc(OC)cc2)N(Cc2ccc(F)cc2)C(=O)C1Cc1ccccc1 (configuration not stated),x,-17%,x,x,x
COc1ccc(-c2cc3ncc(C)n3c(Nc3ncccc3C(N)=O)n2)cc1OC,x,-15%[56.9 µM],x,x,x
